Experimental data published in PubChem BioAssay AID1347137 (National Center for Advancing Translational Sciences (NCATS), 2019).
The list shows a part of the results. Results filed as inconclusive are left out. A number with no mark means an inactive call. The source made the active and inactive calls. Calls come from the whole dose curve; as a rule, active = well fitted inhibition curve with a large enough effect; inconclusive = small, poorly fitted or top-dose-only effect; inactive = no such curve, though single readings can be large or run the other way.

Assay: qHTS of pediatric cancer cell lines to identify multiple opportunities for drug repurposing: Orthogonal 3D viability screen for Daoy cells
Details: Daoy 3D spheroid viability, PI/Hoechst imaging, 72 h; series mostly up to 30.7 µM; activity change, negative = viability loss: at the top concentration
From the text: Drug repurposing or repositioning has been offered as a strategy for drug development in oncology programs. This approach has special potential for childhood cancers and other rare or orphan diseases, where the expected return on new drug development has been a disincentive to pharmaceuticals. […] In this project we exploit the poly-pharmacology of drugs to discover new indications via phenotypic screening of a panel of 19 well-characterized cell lines derived from solid tumors seen in children and adolescents. The goal is to identify approved drugs with previously unrecognized anticancer properties that has the potential to reveal new mechanisms and biological processes involved in carcinogenesis or drug resistance. We employed a titration-based paradigm (quantitative high-throughput screening or qHTS), where all compounds were tested at multiple concentrations for their effect on cell viability. Concentration-response curves (CRCs) were derived directly from the primary screen, and both potency and efficacy values were used to identify compounds with robust bioactivity profiles. […] These two assays will be use to validate active compounds and assess the correlation of compound's potency in 2D vs 3D cultures on selected cell lines. Assay Submitter: Nathalia J. Martinez, National Center for Advancing Translational Sciences, National Institutes of Health, Rockville, MD, USA; email: natalia.martinez@nih.gov Shen, M et al. Quantitative high-throughput phenotypic screening of pediatric cancer cell lines identifies multiple opportunities for drug repurposing. Oncotarget 2017 Dec 19;9(4):4758-4772. PMID 29435139.
The cells were obtained from University of North Carolina (UNC), Pediatric Preclinical Testing Program (PPT), and Coriell Institute (CI). qHTS viability in 3D culture: Cells were assayed in phenol red-free growth media at a density of 1,000 cells/well, with the exception of Daoy, and SH-N-SH which were assayed at 1,500 cells/ well. Thirty muL of cells were dispensed into 384-well, ULA, round bottom plates (Corning) using a Multidrop dispenser. […] Spheroid viability was first determined by high-content imaging using Hoechst 33342 and Propidium Iodide (PI, ThermoFisher Scientific), followed by addition of CellTiter-Glo 3D (Promega). […] Plates were incubated for 30 min at RT on a VWR microplate shaker (300 rpm) and analyzed for luminescence intensity using a ViewLux High-throughput CCD imager equipped with clear filters. […] The data were exported to Excel, and the average fluorescent intensities were used to calculate the ratio of PI over Hoechst, which was used to quantify viability. […]

Row | Compound | Potency | activity change, negative = viability loss
1 | CC1(C)O[C@@H]2C[C@@H]3[C@H]4C[C@@H](F)C5=CC(=O)C=C[C@]5(C)[C@@]4(F)[C@@H](O)C[C@]3(C)[C@]2(C(=O)CO)O1 | 3620 nM (active) | –
2 | C=C1C(=CC=C2CCC[C@]3(C)[C@@H]([C@H](C)C=C[C@H](C)C(C)C)CC[C@@H]23)C[C@@H](O)C[C@@H]1O | – | 54.7%
3 | CC(NCc1ccc2c(c1)nc(NC(=O)c1ccc(-c3cn[nH]c3)s1)n2CC(C)(C)O)C(C)(C)C (centres undefined) | 511 nM (active) | –
4 | CC[C@H]1CN2CCc3cc(OC)c(OC)cc3[C@@H]2C[C@@H]1C[C@H]1NCCc2cc(OC)c(OC)cc21 | 406 nM (active) | –
